Assay outcomes deposited in PubChem BioAssay by University of Kansas High Throughput Screening Laboratory.
Pf apPOL inh: Pf-apPOL DNA polymerase inhibition; Recombinant Pf-apPOL, molecular beacon fluorescence, 1.5 h; inhibition, % at 10 µM; hit rate 0.25% among 210,000
mHTT CaM bind: disrupts binding of mutant huntingtin to calmodulin; AID 1671202; inhibition, % at 15 µM; AlphaScreen His-mHTT/GST-CaM binding, luminescence; hit rate 3.6% among 190,000;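 note: 0% = both proteins with DMSO and 100% = one protein alone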
The depositor's hits bear a star. This excerpt belongs to a sample that is enriched for hits. Cut-off read from the data, not from the text of the source: active = inhibition above about 50%; inactive = the rest.

Results for NS(=O)(=O)c1ccc(NS(=O)(=O)c2ccc(NC(=O)Nc3ccccc3)cc2)cc1 ?
Pf apPOL inh: -9; mHTT CaM bind: 96*

What do the screens show for `Cc1ccc(C(C)C)c(OCCCn2c(CO)nc3ccccc32)c1`?
Pf apPOL inh: -6; mHTT CaM bind: 65*

How did Cc1ccc(/C=C2/N=C(c3c(-c4ccccc4)noc3C)OC2=O)cc1 do in these assays?
Pf apPOL inh: 3; mHTT CaM bind: -2

What do the screens show for `CC(CCc1ccccc1)NC(=O)CC(C(=O)N1CCc2ccccc21)n1ccnc1` (stereo not drawn)?
Pf apPOL inh: -7; mHTT CaM bind: 20

Results for COc1ccc(CN2CC[C@H]3C=CC[C@@H](C(=O)O)[C@H]3C2=O)cc1OC ?
Pf apPOL inh: -2; mHTT CaM bind: 3

What do the screens show for `COc1ccccc1NS(=O)(=O)c1cc(C(=O)Nc2ccccc2)ccc1C`?
Pf apPOL inh: 6; mHTT CaM bind: 14

What do the screens show for `CC(=O)N(c1ccc2oc3c(c2c1)CCCC3)S(=O)(=O)c1cccc([N+](=O)[O-])c1`?
Pf apPOL inh: 9; mHTT CaM bind: 9

Results for O=C(Cc1cccs1)Nc1nnc(C2CC(=O)N(c3ccccc3)C2)o1 (stereo not drawn) ?
Pf apPOL inh: 12; mHTT CaM bind: 60*

What do the screens show for `O=C(Sc1n[nH]c(=O)[nH]c1=O)c1ccc(Cl)cc1`?
Pf apPOL inh: -4; mHTT CaM bind: 37

Results for Cc1cc2nn(-c3ccccc3)nc2cc1NC(=O)c1ccc([N+](=O)[O-])c(C)c1 ?
Pf apPOL inh: -5; mHTT CaM bind: 1

What do the screens show for `CC(C)(C)C(=O)NC(Nc1cccc2cccnc12)C(Cl)(Cl)Cl` (stereo not drawn)?
Pf apPOL inh: -11; mHTT CaM bind: 1

Results for CC1=NN(c2ccccc2)C(=O)/C1=C/N1CCCCC1 ?
Pf apPOL inh: -2; mHTT CaM bind: 2

How did COC[C@@H]1CCCN1c1ccc2c(c1)O[C@@H](COCc1ccccc1)CN([C@@H](C)c1ccccc1)S2(=O)=O do in these assays?
Pf apPOL inh: 0; mHTT CaM bind: -3

How did Cc1ccc(S(=O)(=O)N2CCC(=O)N([C@H](COCc3ccc(Cl)cc3Cl)Cc3ccccc3)CC2)cc1 do in these assays?
Pf apPOL inh: -4; mHTT CaM bind: -10

Results for COc1ccc(Cl)cc1NC(=O)N1CCn2cccc2C1Cc1ccccc1 (stereo not drawn) ?
Pf apPOL inh: -2; mHTT CaM bind: 62*

How did O=C(c1cccnc1N1CCNC(c2ccccc2)C1)N1CCSCC1 (stereo not drawn) do in these assays?
Pf apPOL inh: -2; mHTT CaM bind: 7

What do the screens show for `O=C1CC(c2ccccc2)CC2=C1C(c1cccc(C(F)(F)F)c1)Nc1ccccc1N2` (stereo not drawn)?
Pf apPOL inh: -16; mHTT CaM bind: 61*

What do the screens show for `CN(CC(=O)Nc1ccc(F)c(Cl)c1)S(=O)(=O)c1ccc2[nH]c3c(c2c1)CCCC3`?
Pf apPOL inh: -7; mHTT CaM bind: 66*

What do the screens show for `O=[N+]([O-])c1ccc(Cl)cc1Sc1nc2ccccc2[nH]1`?
Pf apPOL inh: -6; mHTT CaM bind: -3

Results for Cc1nc2cc(N3CC(C(=O)Nc4ccc(C)c(F)c4)CC3=O)ccc2o1 (stereo not drawn) ?
Pf apPOL inh: -3; mHTT CaM bind: -6

How did Cc1ccc2nc(NC(=O)CN3C(=O)c4ccccc4C3=O)sc2c1 do in these assays?
Pf apPOL inh: 1; mHTT CaM bind: 4

What do the screens show for `O=[N+]([O-])c1ccc(Cc2ncccc2O)cc1`?
Pf apPOL inh: -3; mHTT CaM bind: -5

What do the screens show for `O=C(CN1CCc2ccccc2C1C(=O)N1CCCCC1)Nc1cccc(Cl)c1` (stereo not drawn)?
Pf apPOL inh: 0; mHTT CaM bind: 32

Results for COc1ccc(-c2nc(-c3nnn(-c4ccc(F)cc4)c3C)no2)cc1OC ?
Pf apPOL inh: -5; mHTT CaM bind: -6

What do the screens show for `O=C(COc1ccccc1Cl)NCCN1CCOCC1`?
Pf apPOL inh: -3; mHTT CaM bind: -1

Results for O=C(NC1CNCCC1CO)c1ccccc1 (stereo not drawn) ?
Pf apPOL inh: -2; mHTT CaM bind: -7

How did O=c1oc2ccc([N+](=O)[O-])cc2cc1-c1nc(-c2ccc(Cl)cc2)cs1 do in these assays?
Pf apPOL inh: -5; mHTT CaM bind: -5

Results for CCCC(=O)NC(c1ccccc1)c1cc(Cl)c2cccnc2c1O (stereo not drawn) ?
Pf apPOL inh: 0; mHTT CaM bind: 18

How did N#CCCc1cccc(NC(=O)c2cc3n(n2)C(C(F)(F)F)CC(c2ccc(Cl)cc2)N3)c1 (stereo not drawn) do in these assays?
Pf apPOL inh: 0; mHTT CaM bind: 74*

How did CCOc1ccccc1NC(=O)C(=O)NCc1ccc(CC)cc1 do in these assays?
Pf apPOL inh: 20; mHTT CaM bind: -9

What do the screens show for `COc1ccc(OC)c(C2N(c3ccc(Cl)cc3)C(=O)C3CCCN32)c1` (stereo not drawn)?
Pf apPOL inh: -1; mHTT CaM bind: 73*

Results for COc1ccc(Cc2c(C)nc(C)nc2N2CCN(C(=O)C3CCC3)CC2)cc1 ?
Pf apPOL inh: 1; mHTT CaM bind: 21

What do the screens show for `COc1ccc(Cn2c(Oc3ccccc3)nc3c2c(=O)n(C)c(=O)n3C)cc1`?
Pf apPOL inh: 1; mHTT CaM bind: -6
